KDM5B inh: Primary screen for KDM5B Histone Demethylases FDH-coupled qHTS. Lysine-specific demethylase 5B (Homo sapiens), Q9UGL1. KDM5B demethylase, FDH-coupled NADH fluorescence (FDH is formaldehyde dehydrogenase). Potency, µM (doses to about 57.7 µM), usual class: inhibitors. 2.6% of 220,000 active. AID 1347165, 2019; active = well fitted inhibition curve with a large enough effect; note: 0% is about no effect; nearly all actives have a fitted effect of over 70% in size
Target sequence (Q9UGL1 whole entry, looked up): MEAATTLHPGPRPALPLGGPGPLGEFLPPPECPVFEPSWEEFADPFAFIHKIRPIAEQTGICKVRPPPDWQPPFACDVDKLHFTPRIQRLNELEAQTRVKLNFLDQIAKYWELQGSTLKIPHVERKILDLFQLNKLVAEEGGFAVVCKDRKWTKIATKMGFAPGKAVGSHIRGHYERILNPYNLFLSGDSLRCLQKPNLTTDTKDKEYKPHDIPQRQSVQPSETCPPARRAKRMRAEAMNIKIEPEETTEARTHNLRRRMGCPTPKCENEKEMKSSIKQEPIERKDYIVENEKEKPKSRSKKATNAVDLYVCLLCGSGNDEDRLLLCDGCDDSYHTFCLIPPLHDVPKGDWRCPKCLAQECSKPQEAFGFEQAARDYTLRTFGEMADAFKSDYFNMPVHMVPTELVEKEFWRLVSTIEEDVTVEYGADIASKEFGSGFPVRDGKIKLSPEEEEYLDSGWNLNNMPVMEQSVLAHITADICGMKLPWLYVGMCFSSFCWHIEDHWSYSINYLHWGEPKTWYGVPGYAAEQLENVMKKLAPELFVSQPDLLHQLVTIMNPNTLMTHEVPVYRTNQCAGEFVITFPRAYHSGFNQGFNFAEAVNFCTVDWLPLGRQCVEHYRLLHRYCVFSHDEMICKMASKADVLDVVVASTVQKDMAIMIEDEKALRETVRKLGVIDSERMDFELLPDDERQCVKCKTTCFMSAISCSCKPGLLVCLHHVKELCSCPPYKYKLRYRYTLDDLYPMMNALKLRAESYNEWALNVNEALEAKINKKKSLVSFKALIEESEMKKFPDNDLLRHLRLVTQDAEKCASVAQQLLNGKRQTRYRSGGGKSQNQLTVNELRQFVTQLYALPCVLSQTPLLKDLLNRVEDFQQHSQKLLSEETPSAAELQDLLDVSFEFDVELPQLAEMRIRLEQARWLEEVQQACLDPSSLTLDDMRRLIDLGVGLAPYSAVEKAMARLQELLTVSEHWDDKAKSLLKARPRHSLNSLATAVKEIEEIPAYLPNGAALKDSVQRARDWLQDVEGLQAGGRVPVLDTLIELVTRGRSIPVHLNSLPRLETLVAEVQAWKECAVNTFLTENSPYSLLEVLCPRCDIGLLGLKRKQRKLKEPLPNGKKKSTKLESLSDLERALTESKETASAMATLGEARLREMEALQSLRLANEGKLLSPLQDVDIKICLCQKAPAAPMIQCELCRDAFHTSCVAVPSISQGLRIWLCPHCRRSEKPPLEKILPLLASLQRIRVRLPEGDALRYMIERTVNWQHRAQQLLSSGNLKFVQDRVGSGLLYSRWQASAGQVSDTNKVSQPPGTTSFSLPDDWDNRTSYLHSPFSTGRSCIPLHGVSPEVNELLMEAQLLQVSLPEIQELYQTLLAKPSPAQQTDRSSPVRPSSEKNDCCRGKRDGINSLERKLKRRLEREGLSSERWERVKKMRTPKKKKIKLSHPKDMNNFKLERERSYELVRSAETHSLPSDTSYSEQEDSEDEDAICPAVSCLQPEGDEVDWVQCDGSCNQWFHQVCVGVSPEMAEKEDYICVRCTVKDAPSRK
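KDM5BΔAP (200 nM final) in 50 mM HEPES pH 7.5, 0.01% Tween-20 was preincubated 10 min at RT with compound over a concentration range. Substrate mix (H3K4me3 12.5 µM, α-KG 25 µM, Fe²⁺, ascorbate, NAD⁺, FDH) was added, and NADH fluorescence change over 30 min gave dose-response curves.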
The depositor's hits bear a star; i = inactive. The sample as a whole holds a higher share of hits than the screen did. Potency is the fitted concentration of half-maximal effect.

SMILES	KDM5B inh
O=C1CO[C@H]2CN(Cc3ccccc3)C[C@H]2N1Cc1ccccn1	i
COCCOC1CCN(C(=O)c2nn(C)c3ccccc23)CC1	i
Cc1ccc(CC(=O)N2CCN(C3CCN(Cc4cccnc4)C3=O)CC2)cc1 (stereo not drawn)	i
COc1ccc(-c2ccc(=O)n3c2[C@@H]2C[C@@H](CN(C(=O)CSC)C2)C3)cc1	i
COc1ccc(-c2cc([C@H]3CN4CC[C@H]3C[C@@H]4COC(=O)NC(C)C)n(C)n2)cc1	i
Cc1nc(-c2cccs2)cc([C@H]2CN3CC[C@H]2C[C@@H]3CNC(=O)c2ccc(N(C)C)cc2)n1	i
CC(Cc1ccc(Cl)cc1)NC(=O)CCCNC(=O)C1CC1 (stereo not drawn)	i
O=C1CO[C@H]2CN(CC3CC3)C[C@H]2N1Cc1ccccn1	i
Cc1ccc(C(=O)NC[C@H]2C[C@@H]3CCN2C[C@@H]3c2cc(-c3ccccc3Br)nc(C)n2)cc1	i
COc1ccc(-c2ccc(=O)n3c2[C@@H]2C[C@@H](CN(C(=O)NC4CCCCC4)C2)C3)cc1	i
COc1cc2c(cc1-c1cnn(C)c1)NC(=O)C21CCN(C(C)=O)CC1	i
Cc1cccc(OCC(=O)N2[C@H]3CC[C@@H]2c2cnc(-c4ccccc4)nc2C3)c1	i
O=C1CO[C@H]2CN(Cc3cccnc3)C[C@H]2N1	i
C/C(=N/NC(N)=S)c1ccc(Cl)cc1	i
COCC1CN(C(=O)N(C)C)CC12CCNCC2 (stereo not drawn)	i
Cc1nc(-c2ccco2)cc([C@H]2CN3CC[C@H]2C[C@@H]3CNC(=O)C2CCCCC2)n1	31.6µM*
CN1c2ncccc2CN(Cc2ccccn2)CC[C@H]1CO	31.6µM*
O=C(NC[C@H]1C[C@@H]2CCN1C[C@@H]2CN1C[C@@H]2C[C@H](C1)c1cccc(=O)n1C2)c1ccccc1	i
Cn1nc(-c2ccc(F)cc2)cc1[C@H]1CN2CC[C@H]1C[C@@H]2CNC(=O)COc1ccccc1	i
CN(C)C(=O)Oc1ccc2cc(-c3ccccc3)c(=O)oc2c1	i
Cn1nc(-c2ccc3ccccc3c2)cc1[C@H]1CN2CC[C@H]1C[C@@H]2CNC(=O)N1CCOCC1	i
CN(C)[C@@H]1CN(C(=O)Cc2ccccc2)C[C@H]1CO	i
O=C(NCc1ccc(F)cc1)[C@H]1CN2CCC1C[C@@H]2Cn1cc(CO)nn1 (stereo partly drawn)	i
Cc1c(C=O)c(C)n(C(C)C)c1C	i
Cc1nc(-c2ccccc2)cc([C@H]2CN3CC[C@H]2C[C@@H]3CN(Cc2ccco2)Cc2ccco2)n1	i
SMILES	KDM5B inh
CSCC(=O)N1C[C@@H]2C[C@H](C1)c1ccc(-c3ccccc3CN(C)C)c(=O)n1C2	31.6µM*
CN1c2ncccc2CN(Cc2ccccc2)CC[C@H]1CO	31.6µM*
CCCCc1cn(C[C@H]2C[C@@H]3CCN2C[C@@H]3C(=O)Nc2ccccc2)nn1	i
FC(F)CN1CCNCC1	i
COCCO[C@H]1COCCN(C2CCOCC2)C1	i
COc1cccc([C@H]2CN(C(=O)c3cnc(C)cn3)[C@@H]3C4CCN(CC4)[C@H]23)c1	i
NCCc1ccc(OCc2ccccc2)cc1	i
CC(C)(O)c1cn(C[C@H]2C[C@@H]3CCN2C[C@@H]3C(=O)Nc2ccccc2)nn1	i
COC1C(O)CC(OC2C(O)CC(OC3C(O)CC(OC4CCC5(C)C(CCC6[C@@H]5CC(O)C5(C)C(C7=CC(=O)OC7)CCC65O)C4)OC3C)OC2C)OC1C (stereo partly drawn)	i
Cc1nc(-c2ccccc2)cc([C@H]2CN3CC[C@H]2C[C@@H]3CNC(=O)c2cccs2)n1	i
O=C(CCl)NCNC(=O)CCl	i
COc1ccc(-c2cc([C@H]3CN4CC[C@H]3C[C@@H]4CN)nc(C)n2)cc1OC	39.8µM*
Cn1c(O)c(C=NC2CCN(Cc3ccccc3)CC2)c(=O)[nH]c1=O	i
Cc1ccc(NC(=O)N2C[C@@H]3C[C@H](C2)c2c(-c4cccs4)ccc(=O)n2C3)cc1	i

Bioassay records deposited in PubChem by National Center for Advancing Translational Sciences (NCATS).
